Compounds with a hit are over-represented: about 1.3% of the library has one in this group of screens.
Vaccinia mCherry: vaccinia inhibition (mCherry reporter); 0.63% of 310,000 active; Vaccinia virus mCherry reporter infection, fluorescence; Potency, µM (titrated, usually from 36.5 µM), without a hit: top-dose activity change, negative = inhibition, most hits filed as inhibitors; calls by dose curve; tested in A549 cells; note: nearly all actives have a fitted effect of over 35% in size
RE007 growth inh: less growth of the S. pombe RE007 Vpr strain | Potency, µM (doses to about 92.2 µM), without a hit: top-dose activity change, negative = less growth, hits mostly inhibitors | S. pombe RE007 Vpr strain, BacTiter-Glo ATP luminescence, 24 h | AID 651644 | 0.21% of 360,000 active; active = well fitted falling curve with a large enough effect; inconclusive = small, poorly fitted or top-dose-only effect; inactive = no such curve, though single readings can be large or run the other way; note: nearly all actives have a fitted effect of over 50% in size
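Fission yeast strain RE007, carrying one chromosomally integrated HIV-1 vpr copy, was seeded at OD 0.01 in PMG+AL medium with 23 nL pinned compound. After 24 h at 30 °C and 99% humidity, viability was read by BacTiter-Glo luminescence.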
LmPK inhibitor: blocks Leishmania mexicana pyruvate kinase activity; AID 1721; 0.37% of 290,000 active; purified LmPK, Kinase-Glo ATP luminescence, 1 h; Q27686; Potency, µM (highest dose often 57.5 µM), inactives show at the highest dose activity change, negative = inhibition, most hits filed as inhibitors
Target sequence (Q27686 whole entry, looked up): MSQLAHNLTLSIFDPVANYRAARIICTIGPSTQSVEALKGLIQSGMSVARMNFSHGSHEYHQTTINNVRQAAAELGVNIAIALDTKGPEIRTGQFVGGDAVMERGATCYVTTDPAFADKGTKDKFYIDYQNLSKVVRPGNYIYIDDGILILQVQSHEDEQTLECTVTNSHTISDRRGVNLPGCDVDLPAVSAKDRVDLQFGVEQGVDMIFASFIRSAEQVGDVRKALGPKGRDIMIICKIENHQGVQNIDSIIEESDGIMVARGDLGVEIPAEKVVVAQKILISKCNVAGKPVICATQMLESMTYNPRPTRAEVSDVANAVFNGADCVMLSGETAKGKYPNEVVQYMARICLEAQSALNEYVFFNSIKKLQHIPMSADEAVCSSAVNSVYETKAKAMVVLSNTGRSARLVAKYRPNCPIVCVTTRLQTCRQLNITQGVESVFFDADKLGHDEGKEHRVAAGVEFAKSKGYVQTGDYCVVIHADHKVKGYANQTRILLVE
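Kinase-Glo luminescence read after 1 h RT reaction of 0.1 nM LmPK with 0.5 mM PEP and 0.1 mM ADP. Activity scaled between uninhibited and enzyme-free controls.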
AMA1-RON2 inh: disrupts binding of P. falciparum AMA1 to RON2 | AID 720542 | 0.2% of 360,000 active | AlphaScreen AMA1-biotinylated RON2 peptide binding | Potency, µM (top dose mostly 58.2 µM), without a hit: at the top dose activity change, negative = inhibition, usual class: inhibitors;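 note: 0% = vehicle wells and -100% = peptide control; nearly all actives have a fitted effect of over 45% in size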
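AMA1 (3D7) with his tag at 25 nM final met compounds first, then biotinylated RON2 peptide at 25 nM; detection used donor plus acceptor beads, 10 µg/mL apiece, read by AlphaScreen after 30 min at room temperature.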
VACV Venus inh: vaccinia inhibition (Venus reporter). Vaccinia virus Venus reporter expression, fluorescence. Potency, µM (titrated, usually from 36.5 µM), for inactives: at the highest dose activity change, negative = inhibition, usual class: inhibitors. 0.46% of 330,000 active. AID 720580; calls by dose curve; tested in A549 cells; note: nearly all actives have a fitted effect of over 30% in size
TbPYK inhibitor: inhibitors of Trypanosoma brucei pyruvate kinase; Potency, µM (highest dose often 76.8 µM), for inactives: at the highest dose activity, negative = inhibition, hits mostly inhibitors; Q57TT1; 0.12% of 410,000 active; TbPYK enzyme, Kinase-Glo Plus ATP luminescence, 45 min; note: nearly all actives have a fitted effect of over 50% in size
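ADP (130 uM final) triggers the TbPYK reaction after compound addition; incubation is 45 min at room temperature. Kinase-Glo Plus is then added and luminescence imaged. Normalized data are fitted to concentration-effect curves.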
* marks the source's active call; other numbers are inactive results; i = inactive; ? = inconclusive; nt = not tested or not shown; [ ] = remark or other dose. Unless noted, calls come from the whole dose curve; as a rule, active = well fitted curve in the direction sought with a large enough effect; inconclusive = small, poorly fitted or top-dose-only effect, or another doubt; inactive = no such curve, though single readings can be large; an effect the other way counts as inactive or inconclusive. Unless noted, % is set by controls: 0 for no effect and ±100 for the full control effect; potency is the fitted concentration of half-maximal effect.

SMILES	Vaccinia mCherry	RE007 growth inh	LmPK inhibitor	AMA1-RON2 inh	VACV Venus inh	TbPYK inhibitor
Cc1ccc(CNc2nc(C)c(-c3ccn(CCN4CCOCC4)n3)s2)o1	-4.1%	nt	nt	nt	3.7%	nt
COc1ccc(-c2csc(NC(C)c3nc4cc(Cl)c(Cl)cc4n3CCOCCO)n2)cc1 (centres undefined)	?	-9.0%	nt	14.9%	-22.2%	-0.8%
O=C(NC[C@@H]1CCCN2CCCC[C@H]12)c1cnn(-c2nccc(-c3ccco3)n2)c1C1CC1	-7.2%	nt	nt	nt	7.7%	nt
CCOC(=O)C(C)/C(C)=N\Nc1ccc([N+](=O)[O-])cc1[N+](=O)[O-] (centres undefined)	-12.2%	1.4%	2.6%	?	-2.8%	0.0%
COc1cc(-c2n[nH]c(=S)n2-c2ccccc2C(F)(F)F)cc(OC)c1OC	i	18.8%	17.8µM*	58.9%	-17.3%	?
Cc1nn(-c2ccccc2)c(N)c1-c1ccccc1	?	-13.8%	-5.6%	-7.7%	-16.4%	1.1%
Nc1nc(N)c2cc(Sc3ccc4ccccc4c3)ccc2n1	nt	39.5%	7.4%	5.0%	nt	3.1%
Cc1cc2c(cc1C)C(c1cccc([N+](=O)[O-])c1)CC(=O)N2 (centres undefined)	0.355µM*	-3.8%	2.0%	-3.0%	1µM*	18.5%
CC(C)(C)C1=CC(=O)C(N2CCOCC2)=CC1=O	i	-12.3%	-9.7%	-25.3%	-12.6%	-26.1%
COc1ccc(N/N=C(/C(N)=O)C2=NC(C)(C)Cc3ccccc32)cc1	14.1µM*	-13.6%	2.4%	9.1%[2.32 µM]	?	-4.7%
CCC1(OC(=O)CN)C(=O)OCc2c1cc1n(c2=O)Cc2cc3ccccc3nc2-1 (centres undefined)	7.08µM*	-26.3%	5.6%	-3.4%	?	2.9%
Cc1ccc(NCCC(=O)c2cccs2)cc1C	i	39.8µM*	-0.8%	?	-14.2%	2.0%
COc1ccc(/C=c2\[nH]c(=O)/c(=C/c3ccc(OC)cc3)[nH]c2=O)cc1	i	nt	nt	nt	-2.0%	nt
Cc1nn(-c2nc3ccccc3[nH]2)c(N)c1-c1ccccc1	?	28.2µM*	-14.9%	73.1%	?	0.9%
CC(=O)c1cccc(Nc2c3c(nc4nc(-c5cccs5)nn24)CCCC3)c1	-18.2%	nt	nt	nt	-12.7%	-10.6%
CC(=O)O[C@H]1C[C@@H]2CC[C@@H]3[C@H](CC[C@]4(C)[C@H](OC(C)=O)[C@@H](N5CC[N+](C)(C)CC5)C[C@@H]34)[C@@]2(C)C[C@@H]1N1CC[N+](C)(C)CC1	nt	nt	nt	nt	nt	-8.2%
CC1(C)CC(=O)C2=C(C1)Oc1nc3ccccc3cc1C2C(C#N)C#N (centres undefined)	?	-5.1%	-0.1%	-6.3%	11.2µM*	-0.8%
C=CCSc1nnc(C2CCCN(Cc3ccccc3O)C2)n1C (centres undefined)	i	nt	nt	nt	-18.0%	nt
Cc1cnc(-n2ncc(C(=O)N(C)C3CCOC3)c2-c2cccs2)nc1-c1ccc(F)cc1 (centres undefined)	-12.9%	nt	nt	nt	-6.8%	nt
CSCCC(NC(=O)[C@H](Cc1c[nH]c2ccccc12)NC(=O)CNC(=O)[C@H](CCSC)NC(=O)[C@H](Cc1ccc(OS(=O)(=O)O)cc1)NC(=O)[C@@H](N)CC(=O)O)C(=O)N[C@@H](CC(=O)O)C(=O)N[C@@H](Cc1ccccc1)C(N)=O (some centres undefined)	nt	nt	nt	nt	nt	3.4%
Oc1ccccc1/C=N/Nc1nc2ccccc2o1	?	-21.3%	-10.8%	120.5%	?	0.4%
CC(NC(=O)c1ccco1)c1nnc2n1CCN(Cc1ccc(Cl)cc1)CC2 (centres undefined)	-13.2%	nt	nt	nt	-4.6%	nt
CC(Sc1ncnc2sccc12)C(=O)Nc1ccc(S(=O)(=O)N2CCOCC2)cc1 (centres undefined)	15.8µM*	2.0%	nt	-11.7%[11.6 µM]	?	2.1%
Cc1ccc(C(=O)Nc2ccc(NC(=O)c3cccs3)cc2)cc1C	-5.8%	nt	nt	nt	-6.6%	0.6%
COc1cc2nc(N3CCCN(C)CC3)nc(N(C)C3CCN(C)CC3)c2cc1OC	10µM*	nt	nt	nt	10µM*	nt
SMILES	Vaccinia mCherry	RE007 growth inh	LmPK inhibitor	AMA1-RON2 inh	VACV Venus inh	TbPYK inhibitor
COc1ccc(CCn2c(-c3ccc(Cl)cc3)n[nH]c2=S)cc1OC	-14.0%	43.0%	1.4%	13.2%	1.6%	?
CCn1c(C)nc2cc(C(=O)N/N=C/c3ccccc3)ccc21	i	-0.9%	-1.3%	-2.3%	-0.9%	-1.5%
COc1ccc(-n2sc3ccc(F)cc3c2=O)cc1	?	10µM*	nt	-5.3%	?	?
O=C(N/N=C/c1ccccc1O)c1ccncc1	-2.4%	2.5%[18.4 µM]	nt	-2.2%	-18.9%	3.8%
CN(C)CCNc1ccc2nnn3c4ccc(O)cc4c(=O)c1c23	?	-4.3%	nt	19.8%	?	3.8%
Cc1ccccc1-n1c(-c2ccoc2C)n[nH]c1=S	-15.6%	-1.0%	28.2µM*	19.1%	-7.2%	?
Cc1ccc(N/C=C/C(=O)c2cccs2)cc1	nt	1.4%	15.8µM*	-3.4%	nt	-18.3%
Cc1cc(N(C)C)cc(C)c1/C=C/c1cc[n+](C)c2ccccc12	-26.6%	nt	nt	nt	-22.6%	nt
COc1ccccc1CN1CCC2(CC1)c1ccccc1[C@@H](NC(=O)c1ccco1)[C@@H]2OC	i	nt	nt	nt	-28.9%	nt
CN(C)c1ccc(Cc2ccc(N(C)C)cc2)cc1	nt	?	nt	14.1µM*	nt	-9.1%
CCOC(=O)c1c(C)[nH]c(N=Nc2ccccc2)c1C	nt	-27.3%	4.5%	12.6µM*	-18.4%	-9.0%
COC1=C(Nc2ccc(O)cc2)C(=O)c2ccccc2C1=O	14.1µM*	-27.9%	-20.2%	?	15.8µM*	-20.3%
O=C(N[C@@H](Cc1ccccc1)C(=O)CCl)OCc1ccccc1	10µM*	-13.9%	nt	0.0%	10µM*	5.1%
CC(=O)C1=C(C)NC(SCC(N)=O)=C(C#N)C1CC(C)C (centres undefined)	-1.6%	7.1%	-1.6%	25.5%	-15.1%	?
Cc1c(C(=O)N(C)C)sc2nc(-c3ccccn3)[nH]c(=O)c12	nt	7.7%	-3.5%	-45.1%	-9.3%	-7.9%
COc1ccc(CC2NCC(O)C2OC(C)=O)cc1 (centres undefined)	0.0089µM*	?	nt	1.5%	0.112µM*	-7.6%
COc1ccc(S(=O)(=O)NCC(c2cccnc2)N2CCN(c3ccccc3)CC2)cc1C (centres undefined)	-17.2%[1.46 µM]	0.2%	9.0%	-13.4%	10µM*	1.8%
CC(=O)C1=C(C)NC(SCC(N)=O)=C(C#N)C1C (centres undefined)	-4.7%[1.46 µM]	2.0%	15.2%	46.4%	-8.8%	8.91µM*
CCn1c(-c2ccccc2F)nc2cc(NC(C)=O)cc(C(=O)N3CCC[C@H]3C(=O)OC)c21	i	nt	nt	nt	0.0%	nt
Clc1ccc[n+](CCCCC[n+]2cccc(Cl)c2)c1	-14.7%	nt	nt	nt	-7.5%	nt
O=c1c2cc(F)ccc2sn1-c1ccc(F)cc1	-22.7%	11.2µM*	nt	9.0%	-28.2%	8.91µM*
COc1cc(OC)cc(-c2n[nH]c(=S)n2-c2cc(OC)ccc2OC)c1	nt	-10.8%	3.55µM*	57.0%	nt	?
CCOc1ccc(N2Nc3n[nH]c(N)c3N2)cc1	2µM*	2.1%	-16.1%	49.4%	?	-1.0%
